This note sets out measurements from PubChem BioAssay (NCATS).

SMILES strings stand for the structures. Inconclusive results are not listed. A number with no mark means an inactive call. The source made the active and inactive calls. The call rests on the fitted dose curve; in most records, active means well fitted cell-killing curve with a large enough effect; inconclusive means small, poorly fitted or top-dose-only effect, or effect the other way; inactive means no such curve, though single readings can be large or run the other way.
Potency means the concentration at half of the fitted maximal effect.

This test can be described thus: Quantitative High-Throughput drug screen in 47 multiple myeloma cell lines against the NCATS MIPE library collection: L363_DSMZ cell viability assay (AID 1918984). Further: nearly all actives have a fitted effect of over 40% in size. Particulars: L363 myeloma viability, CellTiter-Glo ATP luminescence, 48 h; series mostly up to 45.8 µM; viability (% of control): at the top concentration. From the text:
PI: Beverly A. Mock Ph.D.
Laboratory of Cancer Biology and Genetics,
Center for Cancer Research, National Cancer Institute,
National Institute of Health, Bethesda, Maryland
Drug resistance and disease progression are common in multiple myeloma (MM) patients, underscoring the need for new therapeutic combinations. […] We hypothesized that effective combinations would reduce MYC expression and enhance p16 activity. […] These preclinical data identify potentially useful drug combinations for evaluation in drug-resistant MM and reveal potential mechanisms of combined drug sensitivity.
Described herein is the primary MIPE qHTS used to cherrypick compounds. Validated compounds were then further tested for potential synergistic activiy.
[1] Peat TJ, Gaikwad SM, Dubois W, Gyabaah-Kessie N, Zhang S, Gorjifard S, Phyo Z, Andres M, Hughitt VK, Simpson RM, Miller MA, Girvin AT, Taylor A, Williams D, D'Antonio N, Zhang Y, Rajagopalan A, Flietner E, Wilson K, Zhang X, Shinn P, Klumpp-Thomas C, McKnight C, Itkin Z, Chen L, Kazandijian D, Zhang J, Michalowski AM, Simmons JK, Keats J, Thomas CJ, Mock BA. Drug combinations identified by high-throughput screening promote cell cycle transition and upregulate Smad pathways in myeloma. Cancer Lett. 2023 Aug 1;568:216284. doi: 10.1016/j.canlet.2023.216284. Epub 2023 Jun 24. PMID: 37356470; PMCID: PMC10408729.
SEQUENCE No. (e.g., 1, 2, 3, etc.); […] (e.g., Cells, Incubation, Reagent, etc.); VALUE and DESCRIPTION.
1; Cells; 5 uL; white, solid bottom 1536-well Greiner assay plate.
2; Compounds; 23 nL; Kalypsis pin tool (Wako USA) equipped with a 1536-well pin head to transfer to the assay plates.
3; Incubation; 48 hours; 37C incubation.
4; Reagent;5uL; CellTiter Glo (Promega).
5; Detector; 425V; Luminescence; Viewlux PerkinElmer.
NOTES (numbers refer to Sequence numbers above)
1. The cell-based screening methods employed in this study were like those previously published. Briefly, the corresponding myeloma cell lines were screened in 1,536-well plates with 500 cells, 5-uL per well for inhibition of cell viability (assessed by measuring ATP levels with CellTiterGlo).
2. NCATS MIPE 4.0 library of approved and investigational drugs were added using the Kalypsis pin tool. Wells treated with DMSO only for 100% viability and media only for 0% viability were used as controls.
3. The assay plates were covered and incubated for 48 hours in a 37C, 5% CO2 incubator with controlled humidity.
4. After 48 hours, CellTilter-GloTM luminescent substrate mix (Promega) reagent was added to the assay plate and plates we incubated for 5 min at room temperature.
5. Signal was measured as median relative luminescence units on a ViewLux (PerkinElmer) multiplate reader.
[1] Heske CM, Davis MI, Baumgart JT, Wilson K, Gormally MV, Chen L, Zhang X, Ceribelli M, Duveau DY, Guha R, Ferrer M, Arnaldez FI, Ji J, Tran HL, Zhang Y, Mendoza A, Helman LJ, Thomas CJ. Matrix Screen Identifies Synergistic Combination of PARP Inhibitors and Nicotinamide Phosphoribosyltransferase (NAMPT) Inhibitors in Ewing Sarcoma. Clin Cancer Res. 2017 Dec 1;23(23):7301-7311. doi: 10.1158/1078-0432.CCR-17-1121. Epub 2017 Sep 12. PMID: 28899971; PMCID: PMC6636827.
(ATP-based viability assays read luminescence as a measure of living cells.)
As to `CCOc1ccc(Cc2cc([C@@H]3O[C@H](CO)[C@@H](O)[C@H](O)[C@@H]3O)ccc2Cl)cc1`, the Potency was 18.7 µM (active). Consider `Clc1cccc(Cl)c1NC1=NCCN1`, for which the “viability (% of control)” value is 91.9%. Consider `NC(=O)c1cnccn1`, for which the “viability (% of control)” value is 98.6%. On to `N[C@@H]1CONC1=O`, for which the “viability (% of control)” value was 91.1%.

For `CCC(=O)N[C@H]1CC[C@H](C(=O)N(C)c2ccc(-c3nc4ccccc4o3)cc2)C1`, the Potency was 16.6 µM (active).

In the case of `CN(C)c1ccc(C2Nc3ccc4ccccc4c3C3=C2C(=O)CC(C)(C)C3)cc1Br` (stereo not given), the “viability (% of control)” value was 118%.

Take `Cc1[nH]c(=O)c(C#N)cc1-c1ccncc1`: the “viability (% of control)” value is 77.4%.

For the molecule `Cc1cccc(-c2[nH]c(C(C)(C)C)nc2-c2ccc3nccnc3c2)n1`, the Potency was 1.87 µM (active). Regarding `O=c1ncn2nc(Sc3ccc(F)cc3F)ccc2c1-c1c(Cl)cccc1Cl`, the Potency was 18.7 µM (active). With `CCCCCCCc1ccc(CCc2cccc(O)c2C(=O)O)cc1`, the “viability (% of control)” value was 124%. Still for that read-out and setting: for `O=C1[C@H](Cc2ccc(O)cc2)N2C(=O)CCN(C(=O)NCc3ccccc3)[C@H]2CN1Cc1cccc2ccccc12` the value was 109%. On to `COc1ccc(C2=N[C@H](c3ccc(Cl)cc3)[C@H](c3ccc(Cl)cc3)N2C(=O)N2CCNC(=O)C2)c(OC(C)C)c1`, for which the Potency is 0.059 µM (active).

Regarding `CC(=O)Oc1ccccc1C(=O)O`, the “viability (% of control)” value was 120%. Still for that read-out and setting: for `Cc1c(C)c2c(c(C)c1O)CCC(C)(COc1ccc(CC3SC(=O)NC3=O)cc1)O2` (stereo not given) the value was 47.5%. On to `COc1ccc(-c2ccc3c(N4CCOCC4)nc(N4C[C@@H](C)O[C@@H](C)C4)nc3n2)cc1CO`, for which the Potency was 0.235 µM (active). On to `Nc1nc2ccc(OC(F)(F)F)cc2s1`, for which the “viability (% of control)” value was 97%. In the case of `C[C@]12CC[C@H](O)CC1=CC[C@@H]1[C@H]2CC[C@]2(C)C(c3cccnc3)=CC[C@H]12`, the “viability (% of control)” value was 99.2% [at 23.2 µM]. In the case of `Cc1cc(SCc2sc(-c3ccc(C(F)(F)F)cc3)nc2C)ccc1OCC(=O)O`, the “viability (% of control)” value is 123%.

Take `CCN(CC)CCCC(C)Nc1ccnc2cc(Cl)ccc12` (stereo not given): the Potency was 0.935 µM (active).

In the case of `CCOC(=O)N1CCC(=C2c3ccc(Cl)cc3CCc3cccnc32)CC1`, the “viability (% of control)” value was 143%.

As for `Cn1cnc2c(F)c(Nc3ccc(Br)cc3Cl)c(C(=O)NOCCO)cc21`, the Potency was 0.833 µM (active).

Consider `COc1cc(Nc2ncc3c(n2)-c2ccc(Cl)cc2C(c2c(F)cccc2OC)=NC3)ccc1C(=O)O`, for which the “viability (% of control)” value is 51.7%. As to `NCCc1ccc(O)c(O)c1`, the Potency is 23.5 µM (active).

With `CCn1c(-c2nonc2N)nc2cnc(Oc3cccc(NC(=O)c4ccc(OCCN5CCOCC5)cc4)c3)cc21`, the Potency was 8.33 µM (active). On to `CNC(=O)c1ccc(N2C(=S)N(c3ccc(C#N)c(C(F)(F)F)c3)C(=O)C2(C)C)cc1F`, for which the “viability (% of control)” value was 79.6%. `COc1ccc(COc2cc3oc(=O)c4cc(C(C)O)ccc4c3cc2OC)cc1` (stereo not given): the Potency was 5.26 µM (active). In the case of `CCC(C)(C)C(=O)O[C@H]1C[C@@H](C)C=C2C=C[C@H](C)[C@H](CC[C@@H]3C[C@@H](O)CC(=O)O3)[C@H]21`, the Potency is 13.2 µM (active). The same measure, in the same setting: as for `CN(C)c1ccc(Nc2nc(N)n(C(=O)c3c(F)cccc3F)n2)cc1`, the figure is 20.9 µM (active). On to `CCCc1nn(C)c2c(=O)[nH]c(-c3cc(S(=O)(=O)N4CCN(C)CC4)ccc3OCC)nc12`, for which the “viability (% of control)” value is 88.5%. Turning to `NC(=O)c1ccc(-c2nc(-c3ccc4c(c3)OCCO4)c(-c3ccccn3)[nH]2)cc1`, the Potency was 20.9 µM (active). Consider `OCCn1cc(-c2cnc3nnn(Cc4ccc5ncccc5c4)c3n2)cn1`, for which the “viability (% of control)” value is 94.4%.

In the case of `Nc1nccc(-c2ccc3noc(-c4ccc(Cl)cc4)c3c2)n1`, the “viability (% of control)” value was 130%. For the molecule `CCc1cc(Nc2nccc(-c3c(-c4ccc(OC)c(C(=O)Nc5c(F)cccc5F)c4)nc4ccccn34)n2)c(OC)cc1N1CCC(N2CCN(S(C)(=O)=O)CC2)CC1`, the Potency was 16.6 µM (active).

Turning to `COCC(=O)NCC=Cc1ccc2ncnc(Nc3ccc(Oc4ccc(C)nc4)c(C)c3)c2c1`, the Potency is 14.8 µM (active). The same measure, in the same setting: for `S=C(NCc1ccc2c(c1)OCO2)N1CCN(c2ncnc3c2oc2ccccc23)CC1` the value was 0.605 µM (active). On the same count and under the same terms, as for `OCCC#Cc1nc(-c2ccc(F)cc2)c(-c2ccncc2)n1CCCc1ccccc1`, the figure is 5.26 µM (active); as for `CS(=O)(=O)Oc1ccc2c(NC(N)=O)c(C(=O)c3ccc(Cl)cc3Cl)oc2c1`, 6.62 µM (active). Take `CCOc1cc(N2CCC(O)CC2)ccc1Nc1ncc2c(n1)N(C)c1ccccc1C(=O)N2C`: the Potency was 0.526 µM (active). With `O=C(O)[C@@H](c1ccc(OCc2ccc3ccccc3n2)cc1)C1CCCC1`, the “viability (% of control)” value was 99.4%.

On to `CCOC(=O)C1=C[C@]2(CC)CCCN3CCc4c(n1c1ccccc41)[C@@H]32`, for which the Potency is 11.8 µM (active).
